BRCA1 expr act – activators of BRCA1 expression; MCF7-BRCA1-FFLuc reporter, luminescence, 48 h; response scale: scaled: vehicle 0%, 10 µM genistein 100%; Potency, µM (series often up to 46.1 µM), for inactives: at the highest dose activation, usual class: activators; actives 1.1% (n = 380,000); AID 624202; also: potency is read from the fitted curve at half-maximal effect; nearly all actives have a fitted effect of over 80% in size
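Compounds are tested at multiple concentrations on MCF7 BRCA1-luciferase reporter cells seeded at 2000 per well; after 48 h, a single luminescence end-point is taken and curves fitted to the normalized data.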
p53 reactivator – mutant p53 re-activation in reporter cells. H1299 p53-A138V BP100-luciferase reporter, luminescence, 24 h. Potency, µM (doses to about 92.2 µM), without a hit: at the top dose activity change, positive = activation, most hits filed as activators. actives 0.063% (n = 320,000). AID 504706; also: potency is read from the fitted curve at half-maximal effect; % of control where 0% means no effect; nearly all actives have a fitted effect of over 45% in size
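H1299 (p53-null), stable ts p53-A138V + BP100-Luc; 1000 cells/well, Opti-MEM/10% FBS; cpd 4 pt, 1:5; 24 h, 37 deg C, 5% CO2; detection reagent 10 min RT; luminescence.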
Gal4-VP16 FLuc – Gal4-VP16 reporter inhibition counter-screen. actives 3.5% (n = 310,000). Drosophila S2 Gal4-VP16 UAS-luciferase, luminescence, 20 h. Potency, µM (series often up to 53.6 µM), inactives show top-dose activity, negative = inhibition, actives largely listed as inhibitors. AID 2546;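 also: Gal4-VP16 expression switched on by copper sulfate through the metallothionein promoter; potency is read from the fitted curve at half-maximal effect; % is scaled to controls: 0 for no effect and ±100 for the full control effect; nearly all actives have a fitted effect of over 50% in size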
ELG1 repair inh – ELG1-dependent DNA repair inhibition; AID 504467; Potency, µM (titrated, usually from 46.1 µM), for inactives: at the top dose activity change, negative = inhibition, usual class: inhibitors; actives 2.3% (n = 330,000); HEK293T ELG1-luciferase reporter, luminescence, 16 h; DNA damage induced by 5-fluorouridine; also: potency is read from the fitted curve at half-maximal effect; % is scaled to controls: 0 for no effect and ±100 for the full control effect; nearly all actives have a fitted effect of over 55% in size
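Cells (2,000 per well) received 5-fluorouridine plus test compound or DMSO and were incubated 16 hr at 37 °C, 5% CO2. Luciferase activity was read by luminescence 30 min after ONE-Glo addition; signal suppression marked inhibition of damage-induced ELG1 function.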
RORgamma inh – ROR gamma (mouse) transcription inhibition; P51450; Drosophila S2 Gal4-RORgamma UAS-luciferase reporter, 20 h; Potency, µM (highest dose often 53.6 µM), for the others: at the top dose activity change, negative = inhibition, hits mostly inhibitors; actives 5.4% (n = 310,000); AID 2551; also: potency is read from the fitted curve at half-maximal effect; % is scaled to controls: 0 for no effect and ±100 for the full control effect; nearly all actives have a fitted effect of over 60% in size
Target sequence (P51450 whole entry, looked up, the tested form may be a part): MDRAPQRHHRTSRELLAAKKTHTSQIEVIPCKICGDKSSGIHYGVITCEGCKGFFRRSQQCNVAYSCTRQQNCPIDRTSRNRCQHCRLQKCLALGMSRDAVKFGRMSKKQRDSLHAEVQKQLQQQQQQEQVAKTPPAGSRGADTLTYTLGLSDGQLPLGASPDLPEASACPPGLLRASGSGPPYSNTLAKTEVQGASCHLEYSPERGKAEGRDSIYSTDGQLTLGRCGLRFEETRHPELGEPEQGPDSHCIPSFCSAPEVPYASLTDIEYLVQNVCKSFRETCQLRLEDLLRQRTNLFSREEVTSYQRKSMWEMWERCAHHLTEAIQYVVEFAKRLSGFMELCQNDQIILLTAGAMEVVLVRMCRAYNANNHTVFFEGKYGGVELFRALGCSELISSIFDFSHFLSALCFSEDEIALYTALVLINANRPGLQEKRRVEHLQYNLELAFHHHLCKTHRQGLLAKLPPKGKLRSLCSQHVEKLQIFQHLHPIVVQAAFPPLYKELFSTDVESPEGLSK
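Using a luciferase readout, inhibitors were identified by reduced reporter activity in Drosophila cells coexpressing a copper-inducible Gal4–ROR gamma fusion and UAS-driven Photinus luciferase, incubated 20 hr after 700 uM copper sulfate.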
Giardia kill – Giardia lamblia killing | Giardia lamblia trophozoite viability | activity change, % at 7.66 µM, hits read low | actives 0.15% (n = 340,000); in the data active = activity change below about -80%; inconclusive = between about -30% and that limit;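 also: parasites exposed to compound for two days anaerobically before the ATP read; % is scaled to controls: 0 for no effect and ±100 for the full control effect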
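Trophozoites 100 cells/well + cpd; 48 hrs, 37 deg C, anaerobic. ATPLite 1-Step added, 15-30 min RT, luminescence read (ATP-based viability).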
Active calls of the source: *; [ ] = another dose, or the depositor's remark. Sampled rows, rich in hits. Any-hit rate of the full collection: about 7.6%. Unless noted, calls follow the shape of the dose curve; as a rule, active = well fitted curve in the direction sought with a large enough effect; inconclusive = small, poorly fitted or top-dose-only effect, or another doubt; inactive = no such curve, though single readings can be large; an effect the other way counts as inactive or inconclusive.

Screening O=C(Nc1ccccc1F)Nc1ccccc1N1CCCCC1 returned BRCA1 expr act -35%, p53 reactivator 7%, Gal4-VP16 FLuc 1%, ELG1 repair inh inconclusive, RORgamma inh 6% and Giardia kill 0.
O=C(NCCCN1CCN(c2cccc(Cl)c2)CC1)c1cnn(-c2ccc(F)cc2)c1-n1cccc1 was read as BRCA1 expr act -54%.
`O=C(c1cccnc1Nc1ccccc1F)N1CCOCC1` gave BRCA1 expr act -1%, p53 reactivator 1%, Gal4-VP16 FLuc 21%, ELG1 repair inh -11%, RORgamma inh -10% and Giardia kill 8.
CCOc1ccc(-c2nnc(NC(=O)CCCOc3cccc(C)c3)o2)cc1 was read as BRCA1 expr act 63%, p53 reactivator inconclusive, Gal4-VP16 FLuc inconclusive, ELG1 repair inh inconclusive, RORgamma inh 6.3µM* and Giardia kill -13.
Screening S=C(NCc1ccccc1)Nc1ccc(Oc2ccccc2)cc1 returned BRCA1 expr act 15%, p53 reactivator 7%, Gal4-VP16 FLuc 14µM*, ELG1 repair inh -20%, RORgamma inh 13µM* and Giardia kill 20.
Screening CC(=O)Nc1ccc2nc(-c3ccc(Br)o3)[nH]c2c1 returned BRCA1 expr act 10µM*, p53 reactivator inconclusive, Gal4-VP16 FLuc -6%, ELG1 repair inh inconclusive, RORgamma inh 15% and Giardia kill 7.
COc1cccc(NC(=S)NNC(=O)Cn2nc(C(F)F)cc2C(F)F)c1 was read as BRCA1 expr act -16%, p53 reactivator 15%, Gal4-VP16 FLuc inconclusive, ELG1 repair inh 1%, RORgamma inh 1.1µM* and Giardia kill 52.
For O=C1O[C@H](CN2CCOCC2)CN1/N=C\c1ccc([N+](=O)[O-])o1 the results were Gal4-VP16 FLuc 27%[17 µM] and RORgamma inh -23%[16.9 µM].
For COc1ccc(CN(CC2CCCO2)C(=O)CN2C(=O)C(C)Oc3ccc(C)cc32)cc1OC (configuration not stated) the results were BRCA1 expr act -1%, p53 reactivator -7%, Gal4-VP16 FLuc -2%, ELG1 repair inh 8.2µM*, RORgamma inh inconclusive and Giardia kill -22.
`COc1cc2c(cc1NC(=O)COC(=O)CNC(=O)c1ccccc1)oc1ccccc12` gave BRCA1 expr act 0%, p53 reactivator 2%, Gal4-VP16 FLuc 6.3µM*, ELG1 repair inh inconclusive, RORgamma inh 11µM* and Giardia kill -2.
COc1ccccc1Nc1nc(-c2sc(NC(=O)c3ccco3)nc2C)cs1 was read as BRCA1 expr act -35%, p53 reactivator inconclusive, Gal4-VP16 FLuc -4%, ELG1 repair inh inconclusive, RORgamma inh 10% and Giardia kill -5.
`NC(=S)N/N=C/c1cccc(O)c1O` gave BRCA1 expr act -20%, p53 reactivator 11%, Gal4-VP16 FLuc inconclusive, ELG1 repair inh -3%, RORgamma inh 7.1µM* and Giardia kill -8.
NC(=S)N/N=C/c1ccc(-c2ccc(Cl)c(Cl)c2)o1 was read as BRCA1 expr act -39%, p53 reactivator 20%, Gal4-VP16 FLuc 2µM*, ELG1 repair inh inconclusive, RORgamma inh 2.5µM* and Giardia kill 16.
`COCCNC(=S)N/N=C/c1ccc(-c2ccc([N+](=O)[O-])cc2)o1` gave BRCA1 expr act -25%, p53 reactivator -1%, Gal4-VP16 FLuc 10µM*, ELG1 repair inh 1%, RORgamma inh 4.5µM* and Giardia kill -2.
COc1ccccc1/C=C/C=N/NC(=O)Cc1cccs1 was read as BRCA1 expr act inconclusive, p53 reactivator inconclusive, Gal4-VP16 FLuc inconclusive, ELG1 repair inh inconclusive, RORgamma inh 10µM* and Giardia kill -4.
COc1ccc2[nH]c3c(=O)n(CCCC(=O)NC4CCCCC4C)c(=S)[nH]c3c2c1 (configuration not stated) was read as BRCA1 expr act -2%, p53 reactivator -3%, Gal4-VP16 FLuc -16%, ELG1 repair inh 24%, RORgamma inh -32% and Giardia kill 5.
Screening O=C(/C=C/c1cccs1)N1CCc2ccccc21 returned BRCA1 expr act -14%, p53 reactivator inconclusive, Gal4-VP16 FLuc inconclusive, ELG1 repair inh inconclusive, RORgamma inh 8.9µM* and Giardia kill -16.
Screening Cc1ccc(-c2noc(C3CCN(C(=O)Nc4ccc(C#N)cc4)CC3)n2)o1 returned BRCA1 expr act -57%, p53 reactivator 6%, Gal4-VP16 FLuc 1%, ELG1 repair inh 26µM*, RORgamma inh 14%[10 µM] and Giardia kill 2.
CC(C)(C)c1cc2cccnc2n1Cc1cccc(Cl)c1 was read as BRCA1 expr act 0%, p53 reactivator -6%, Gal4-VP16 FLuc -7%[0.365 µM], ELG1 repair inh 0%, RORgamma inh 2.2µM* and Giardia kill -4.
For Cc1ccnc(NC(=O)c2ccc(C(=O)c3ccccc3)cc2)c1 the results were BRCA1 expr act -63%, p53 reactivator -6%, ELG1 repair inh inconclusive and Giardia kill inconclusive.
For C=C1C2CC[C@@]3(C)C(c4ccoc4)OC(=O)C[C@@]13OC1CC(=O)C(C)(C)C(C(O)C(=O)OC)[C@]12C (some centres not stated) the results were Gal4-VP16 FLuc -4% and RORgamma inh 0%.
Screening O=C(NC1CCC1)C1CCC(=O)N(Cc2cccc(F)c2)C1 (configuration not stated) returned BRCA1 expr act 0%, p53 reactivator 6%, Gal4-VP16 FLuc -17%, ELG1 repair inh 16%, RORgamma inh 0% and Giardia kill 2.
`CC(Oc1ccccc1Cl)C(=O)N1CCOCC1` (configuration not stated) gave BRCA1 expr act -9%, p53 reactivator 6%, Gal4-VP16 FLuc -7%, ELG1 repair inh 2%, RORgamma inh -2% and Giardia kill 5.
CCOc1ccccc1NC(=O)CSC1=C(C#N)C(c2ccco2)C(C(=O)Nc2nc3ccccc3s2)=C(C)N1 (configuration not stated) was read as BRCA1 expr act -20%, p53 reactivator 3%, Gal4-VP16 FLuc -12%, ELG1 repair inh 2%, RORgamma inh 1% and Giardia kill -7.
For CCCn1nnnc1SCC(=O)NCc1cccs1 the results were BRCA1 expr act -20%, p53 reactivator -1%, Gal4-VP16 FLuc 6%, ELG1 repair inh 3%, RORgamma inh 0%[10 µM] and Giardia kill 7.
Screening Cc1ccc([S+](=O)([O-])N(c2ccccc2)[S+](=O)([O-])C(F)(F)F)cc1 returned Gal4-VP16 FLuc -3% and RORgamma inh -21%.

Assay outcomes deposited in PubChem by National Center for Advancing Translational Sciences (NCATS).
